In PubChem BioAssay (NCATS):
Records with an inconclusive call do not appear. Where a call stands in place of a potency, no number is given. Activity calls are given as the source filed them. Calls come from the whole dose curve; as a rule, active = well fitted inhibition curve with a large enough effect; inconclusive = small, poorly fitted or top-dose-only effect, or effect the other way; inactive = flat fitted curve, though single readings scatter.
Potency is the fitted concentration of half-maximal effect.

Test: Quantitative high throughput screen for delayed death inhibitors of the malarial parasite plastid, 48 hour incubation (AID 488752); note: nearly all actives have a fitted effect of over 65% in size
Settings: Plasmodium falciparum growth; series mostly up to 28.7 µM
From the text: NIH Molecular Libraries Probe Production Network [MLPCN]
NIH Chemical Genomics Center [NCGC]
Assay Provider: David Fidock and Eric Ekland, Columbia University
The goal of this screen is to discover new antimalarial compounds that act by inhibiting the development of the apicoplast in the malarial parasite Plasmodium falciparum. The biochemical processes that make this organelle essential for erythrocytic stage parasites are not well understood. However, antibiotics, such as azithromycin and tetracycline, which target the apicoplast translational machinery, have a potent antimalarial effect.
We have developed a cell-based assay that measures parasite growth based on the expression of an integrated copy of a firefly luciferase reporter. To detect small molecules that cause this 'delayed death' phenotype, erythrocytes infected with the luciferase-expressing parasites were incubated with compounds for either one or two generations, corresponding to 48 and 96 hours, respectively. Compounds that inhibit parasite growth in the second generation, but not the first, should be enriched in antimalarials that target the apicoplast. Growth inhibition is detected by a decrease in luciferase activity
Four microliters of culture medium (RPMI 1640 with 0.5% w/v Albumax (GIBCO), 24 mM sodium bicarbonate and 10 ug/mL gentamycin) were dispensed by a Multi-drop Combi into white solid 1536-well plates (Grenier) and 23 nL compound was added by a pin tool. Four microliters of infected erythrocytes (2% hematocrit, 0.1% parasitemia final concentration) in culture medium were dispensed and the plates incubated for 48 hours at 37 C in 5% CO2. Two microliters of luciferase detection reagent was added and luminescence was detected by a ViewLux (PerkinElmer) reader
In the case of `CNCCCC1c2ccccc2C=Cc2ccccc21`, the Potency is reported as 14700 nM (active).
For `Cc1cc(N)c2ccccc2[n+]1CCCCCCCCCC[n+]1c(C)cc(N)c2ccccc21`, the Potency was 370 nM (active).
For `CC(C)NC[C@H](O)c1ccc(O)c(O)c1`, the Potency was “inactive”.
In the case of `CN(C)CCOC(C)(c1ccccc1)c1ccccn1` (stereo not drawn), the Potency is reported as “inactive”.
For `C[C@H]1O[C@@H](n2cc(F)c(=O)[nH]c2=O)[C@H](O)[C@@H]1O`, the Potency was “inactive”.
With `N=c1c[n+](N2CCOCC2)[n-]o1` the Potency was “inactive”.
In the case of `CCN(CC)CCOC(=O)C1(C2CCCCC2)CCCCC1`, the Potency is reported as “inactive”.
In the case of `OCCN1CCN(CCCN2c3ccccc3Sc3ccc(Cl)cc32)CC1`, the Potency is reported as 10400 nM (active).
In the case of `CCCn1cnc2c1c(=O)n(CCCCC(C)=O)c(=O)n2C`, the Potency is reported as “inactive”.
In the case of `CCN(CC)CCCC(C)Nc1c2ccc(Cl)cc2nc2ccc(OC)cc12` (stereo not drawn), the Potency is reported as 37 nM (active).
In the case of `CC(C)(C(=O)O)c1ccc(C(O)CCCN2CCC(C(O)(c3ccccc3)c3ccccc3)CC2)cc1` (stereo not drawn), the Potency is reported as “inactive”.
For `CCN(CC)CCNC(=O)c1cc(Cl)c(N)cc1OC`, the Potency was “inactive”.
For `NC1CCN(c2cccc(Cl)n2)CC1`, the Potency was “inactive”.
For `C=Cc1c(C)c2cc3[nH]c(cc4nc(cc5nc(cc1[nH]2)C(C)=C5CCC(=O)O)C(CCC(=O)O)=C4C)c(C)c3C=C`, the Potency was “inactive”.
In the case of `CC(C)(C)c1onc(OCP(=O)(O)O)c1CC(N)C(=O)O` (stereo not drawn), the Potency is reported as “inactive”.
For `C[C@](N)(Cc1ccc(O)cc1)C(=O)O`, the Potency was “inactive”.
With `COc1ccc(Cl)cc1C(=O)NCCc1ccc(S(=O)(=O)NC(=O)NC2CCCCC2)cc1` the Potency was “inactive”.
With `CCCCCCCCCCCCCCCC(=O)NCCO` the Potency was “inactive”.
For `CC(CN1c2ccccc2Sc2ccccc21)N(C)C` (stereo not drawn), the Potency was “inactive”.
In the case of `CC(=O)OCC(=O)[C@@]1(O)CC[C@H]2[C@@H]3CCC4=CC(=O)CC[C@]4(C)[C@H]3C(=O)C[C@@]21C`, the Potency is reported as “inactive”.
For `NC(=O)c1ncn([C@@H]2O[C@H](CO)[C@@H](O)[C@H]2O)n1`, the Potency was “inactive”.
In the case of `CNCC(O)c1ccc(O)c(O)c1` (stereo not drawn), the Potency is reported as “inactive”.
For `CC(C)C(=O)c1c(C(C)C)nn2ccccc12`, the Potency was “inactive”.
For `CN(C)CC[C@@H](c1ccc(Cl)cc1)c1ccccn1`, the Potency was “inactive”.
With `CC(C(O)c1ccc(O)cc1)N1CCC(Cc2ccccc2)CC1` (stereo not drawn) the Potency was 4650 nM (active).
With `CC1=C(CC(=O)O)c2cc(F)ccc2/C1=C\c1ccc(S(C)=O)cc1` (stereo not drawn) the Potency was “inactive”.
For `CN1CCN(C2Cc3ccccc3Sc3ccc(Cl)cc32)CC1` (stereo not drawn), the Potency was “inactive”.
For `Nc1cc(=O)[nH]c(N)n1`, the Potency was “inactive”.
For `CNC(=O)Oc1ccc2c(c1)[C@]1(C)CCN(C)[C@@H]1N2C`, the Potency was “inactive”.
With `NC(N)=NCCC[C@H](N)C(=O)O` the Potency was “inactive”.
For `CC1=C(CC(=O)O)c2cc(F)ccc2/C1=C\c1ccc(S(C)(=O)=O)cc1`, the Potency was “inactive”.
For `C#CCN(C)Cc1ccccc1`, the Potency was “inactive”.
With `CC[C@H]1CN2CCc3cc(OC)c(OC)cc3[C@@H]2C[C@@H]1C[C@H]1NCCc2cc(OC)c(OC)cc21` the Potency was 117 nM (active).
